The entries come from a sample that favours hits as a whole.
CD40 NFkB inh – CD40 pathway inhibition in BL2 cells; BL2 NF-kB luciferase reporter, CD40L-induced, 4 h; AID 1053188; inhibition, % at 10 µM; actives 0.94% (n = 83,000);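 active means mean inhibition of at least 50% with a set share of replicates also reaching that level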;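 further: 0% = neutral control wells and 100% = IKK inhibitor VII at 50 µM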
* = called active by the depositor; ! = not active in a repeat; [ ] = remark or other dose.

How did O=C(C1CCCC1)N1C[C@@H]2N[C@H](C1)C2c1ccc(-c2cccc(F)c2)cc1 (stereo not given in full) do in these assays?
CD40 NFkB inh: 8

Results for Cc1nc(C)n(C(=O)N(c2ccccc2)c2ccccc2)n1 ?
CD40 NFkB inh: 8

What do the screens show for `CN(c1ccccc1)S(=O)(=O)c1cccc(C(=O)N2CCN(c3ccccn3)CC2)c1`?
CD40 NFkB inh: 5

What do the screens show for `Cc1ccc(C)c(S(=O)(=O)N(C)c2ccc(OC(=O)CN3C(=O)NC4(CCCC4)C3=O)cc2)c1`?
CD40 NFkB inh: 11

What do the screens show for `CC(C)(C)c1ccc(CCC(CC(=O)O)CC(=O)O)cc1`?
CD40 NFkB inh: -3

Results for C[C@@H]1CN([C@H](C)CO)S(=O)(=O)c2ccc(C#Cc3ccc(F)cc3)cc2O[C@@H]1CN(C)S(=O)(=O)c1cn(C)cn1 ?
CD40 NFkB inh: 18[25 µM]

How did COc1ccc(-c2cccc(C(=O)Nc3cccc(C(=O)O)c3)c2)cc1 do in these assays?
CD40 NFkB inh: -106

What do the screens show for `CCCn1c(N)c(NCCN2CCOCC2)c(=O)[nH]c1=O`?
CD40 NFkB inh: 2

How did COc1ccc(S(=O)(=O)Nc2ccc3c(c2)C(=O)N([C@H](C)CO)C[C@H](C)[C@@H](CN(C)Cc2ccc(C(F)(F)F)cc2)OCCCC[C@@H](C)O3)cc1 do in these assays?
CD40 NFkB inh: 53*[25 µM]

How did C[C@@H]1CN([C@@H](C)CO)C(=O)CCCn2cc(nn2)CO[C@H]1CN(C)Cc1ccc(C(=O)Nc2ccccc2N)cc1 do in these assays?
CD40 NFkB inh: -14[25 µM]

What do the screens show for `COc1ccc(S(=O)(=O)N(C)C[C@@H]2Oc3ccc(NC(=O)Nc4ccc(C(F)(F)F)cc4)cc3C(=O)N([C@H](C)CO)C[C@@H]2C)cc1`?
CD40 NFkB inh: 38[25 µM]

What do the screens show for `COc1cccc(NC(=O)N2[C@H](CO)[C@@H](c3ccccc3)[C@H]2CNC(C)C)c1`?
CD40 NFkB inh: 9

What do the screens show for `Cc1onc(-c2ccccc2)c1-c1nc2ccccc2c(=O)o1`?
CD40 NFkB inh: 56*

What do the screens show for `O=C(c1ccc(F)cc1)N1C[C@@H]2N[C@H](C1)C2c1ccc(-c2ccccc2F)cc1` (stereo not given in full)?
CD40 NFkB inh: 4[25 µM]

Results for Cn1cccc1/C=N/NC(N)=S ?
CD40 NFkB inh: 4

What do the screens show for `Cc1cccc(S(=O)(=O)N(C)C[C@H]2OCc3ccccc3-c3c(n(C)c4ccccc34)C(=O)N([C@H](C)CO)C[C@@H]2C)c1`?
CD40 NFkB inh: 9

How did COc1ccc(-c2cc(-c3ccccc3)c(C#N)c(S(C)=O)n2)cc1 (stereo not given) do in these assays?
CD40 NFkB inh: 76*

How did Cc1noc(C)c1S(=O)(=O)N(C)C[C@@H]1OCc2ccccc2-c2c(n(C)c3ccccc23)C(=O)N([C@H](C)CO)C[C@H]1C do in these assays?
CD40 NFkB inh: 45[25 µM]

Results for C[C@H]1CN([C@@H](C)CO)C(=O)c2c(c3ccccc3n2C)-c2ccccc2CO[C@H]1CN(C)Cc1ccccc1C(F)(F)F ?
CD40 NFkB inh: 8[25 µM]

Results for COc1ccc2c3c(n(C)c2c1)[C@H](CO)N(C(=O)Nc1ccc(F)cc1)CC31CCN(S(=O)(=O)c2cccc(C)c2)CC1 ?
CD40 NFkB inh: 44[25 µM]

How did CC(C)[C@H](N)C(=O)N[C@H]1CCC2C3CC=C4C[C@@H](O)CC[C@]4(C)C3CC[C@@]21C (stereo not given in full) do in these assays?
CD40 NFkB inh: 71*

How did COc1cccc(S(=O)(=O)N(C)C[C@@H]2OCc3ccccc3-c3c(n(C)c4ccccc34)C(=O)N([C@H](C)CO)C[C@@H]2C)c1 do in these assays?
CD40 NFkB inh: 62*[25 µM]

How did CC(=O)Nc1ncnc2c1c(-c1ccc(Cl)cc1)nn2C(C)(C)C do in these assays?
CD40 NFkB inh: 7

Results for c1ccc2[nH]c(-c3ccc4c(c3)OCO4)nc2c1 ?
CD40 NFkB inh: 14

How did CN(C)c1ccc(C=c2c3cc(O)ccc3n3c2cc(-c2ccccc2)[n+]3C)cc1 do in these assays?
CD40 NFkB inh: 80*

How did CCCNC(=O)N1CCC2(CC1)CN(Cc1ccccn1)[C@H](CO)c1c2c2ccc(OC)cc2n1C do in these assays?
CD40 NFkB inh: 1[25 µM]

Results for c1ccc(-c2ccccn2)nc1 ?
CD40 NFkB inh: 2

What do the screens show for `COCC(=O)N1[C@H](C#N)[C@H](c2ccc(C#Cc3ccccc3F)cc2)[C@H]1CO`?
CD40 NFkB inh: 73*[25 µM]

How did CN(CC(=O)Nc1ccccc1Cl)C(=O)COC(=O)c1cccs1 do in these assays?
CD40 NFkB inh: 13

How did OC(CNc1ccnc2cc(Cl)ccc12)CNC1CCCCC1 (stereo not given) do in these assays?
CD40 NFkB inh: -8

Results for C/C=C/c1cccc(-c2nc(C(=O)NC3Cc4ccccc4C3)cc3c2[C@H](CCO)N(C(C)=O)C3)c1 ?
CD40 NFkB inh: 13[25 µM]

How did C[C@@H]1CN([C@H](C)CO)C(=O)c2c(c3ccccc3n2C)-c2ccccc2CO[C@H]1CN(C)S(=O)(=O)c1cccc(C#N)c1 do in these assays?
CD40 NFkB inh: -4

How did COc1ccccc1NC(=O)N(C)C[C@@H]1OCc2ccccc2-c2c(n(C)c3ccccc23)C(=O)N([C@@H](C)CO)C[C@@H]1C do in these assays?
CD40 NFkB inh: -3

How did CCn1c2ccccc2c2cc(/C=C(/C#N)C(N)=S)ccc21 do in these assays?
CD40 NFkB inh: -5

Results for C[C@H](CO)N1C[C@H](C)[C@H](CN(C)Cc2ccc(C(F)(F)F)cc2)Oc2ccc(NC(=O)Cc3cn(C)c4ccccc34)cc2CC1=O ?
CD40 NFkB inh: 19[25 µM]

How did N=C(N)SCc1ccc(Cl)c2ccccc12 do in these assays?
CD40 NFkB inh: 18

How did N#C[C@H]1[C@@H](c2ccc(C#Cc3cccc(F)c3)cc2)[C@H](CO)N1C(=O)C1CCCC1 do in these assays?
CD40 NFkB inh: -6

How did CN(CCC#N)C(=O)COc1ccc(Br)cc1Cl do in these assays?
CD40 NFkB inh: 16

Results for COc1cc(CNCCc2c[nH]c3ccccc23)cc(Cl)c1OCC(N)=O ?
CD40 NFkB inh: 47*

Results for Cc1ccc2ncccc2c1[N+](=O)[O-] ?
CD40 NFkB inh: 6

What do the screens show for `CN(Cc1cccs1)C(=O)CN1CCN(S(=O)(=O)c2ccc3c(c2)OCCCO3)CC1`?
CD40 NFkB inh: -19

Results for O=C1c2ccccc2-c2c1cccc2C(=O)N1CCOCC1 ?
CD40 NFkB inh: 11

How did COc1cccc(S(=O)(=O)N(C)C[C@H]2OCc3ccccc3-c3c(n(C)c4ccccc34)C(=O)N([C@@H](C)CO)C[C@@H]2C)c1 do in these assays?
CD40 NFkB inh: 59*[25 µM]

Results for CC(C)C[C@@H](C=O)NC(=O)[C@H](CC(C)C)NC(=O)[C@H](CC(C)C)NC(=O)OCc1ccccc1 ?
CD40 NFkB inh: 64*[25 µM]

How did O=C(c1ccc2c(c1)OCO2)N1C[C@H]2[C@@H](c3ccccc31)[C@@H](CO)N2Cc1ccc2c(c1)OCO2 do in these assays?
CD40 NFkB inh: -1

Results for CN(C1CCCCC1)S(=O)(=O)c1cc2c3c(c1)CCN3C(=O)CC2 ?
CD40 NFkB inh: 5

How did Nc1cc2c(cc1[N+](=O)[O-])OCCO2 do in these assays?
CD40 NFkB inh: 7

What do the screens show for `N#C[C@@H]1[C@@H](c2ccc(C#Cc3ccc(F)cc3)cc2)[C@H](CO)N1C(=O)C1CCC1`?
CD40 NFkB inh: 1[25 µM]

How did CCCCNc1nc2ccccc2n1CC(=O)Nc1ccc2c(c1)OCCO2 do in these assays?
CD40 NFkB inh: -2

How did COc1cc(NC(=O)Nc2cccc3cccnc23)cc(OC)c1OC do in these assays?
CD40 NFkB inh: -20

How did O=C(COC(=O)c1ccccc1-c1ccccc1[N+](=O)[O-])c1ccccc1 do in these assays?
CD40 NFkB inh: -12

What do the screens show for `C[C@@H]1CCCCO[C@@H](CN(C)CC2CCCCC2)[C@H](C)CN([C@H](C)CO)C(=O)c2cc(NC(=O)Nc3ccc(C(F)(F)F)cc3)ccc2O1`?
CD40 NFkB inh: -8

What do the screens show for `CNc1ccc(C(=O)OCC(=O)NC(=O)NC2CCCCC2)cc1[N+](=O)[O-]`?
CD40 NFkB inh: 3
